In PubChem BioAssay AID1259415 (National Center for Advancing Translational Sciences (NCATS), 2018):
The campaign covered roughly 410,000 compounds. About 18,000 (4.4%) were called active. Inconclusive results (about 7%) are left out. What follows is part of a selection rich in actives, with near analogues and random picks from the rest. Unmarked numbers belong to inactive results. Rule as the data show it: active = activity change below about -60%; inconclusive = no clear call, values can overlap the other calls; inactive = above about -39%.

Test: qHTS Assay for inhibitors of the human cytomegalovirus (HCMV)
Conditions: HFF cells, HCMV-luciferase reporter, 72 h; at 57.5 µM; active compounds read low
Summary of the method: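 Screen run at 2 compound doses on HFFs infected with reporter HCMV, MOI 1 PFU/cell. Luciferase activity from cell lysates at 72 h post infection gave inhibition relative to buffer-only and Salinomycin wells.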
% is scaled to controls: 0 for no effect and ±100 for the full control effect.

Structure (SMILES) | activity change, negative = inhibition
Cc1ccc(Cl)cc1N1CCN(C(=O)CN2C(=O)COc3ccc(S(=O)(=O)N4CCOCC4)cc32)CC1 | 6.7%
COC1=C[C@@H]2[C@@H]3Cc4ccc(OC)c(O)c4[C@]2(CCN3C)CC1=O | -68% (active)
Cc1cc(C)n(-c2nc(SCC(=O)N3CCCC3)c3c4c(sc3n2)CCCC4)n1 | -63.6% (active)
CC(=O)N1CCCc2cc(S(=O)(=O)N3CCC(C(=O)NCc4ccc(F)cc4)CC3)ccc21 | 7.04%
NS(=O)(=O)c1ccc(CCNC(=O)CN2C(=O)c3ccccc3S2(=O)=O)cc1 | -13%
O=C(COC(=O)CCc1nc2ccccc2c(=O)[nH]1)Nc1ccc(N2CCOCC2)cc1 | -20.5%
CCOC(=O)c1cc(NC(=O)c2ccc(F)cc2)c(=O)n2c1oc1ccccc12 | -11.8%
COC(=O)c1scc(-c2ccccc2)c1S(=O)(=O)Nc1ccccc1 | -65.6% (active)
Cc1nc2c(-c3ccccc3)c(C)nn2c(C)c1CCC(=O)NCCc1ccccc1 | 11.4%
C[C@]12CC[C@H](O)CC1=CCC1C2CC[C@@]2(C)C1CC[C@@H]2NC(=O)CCC(=O)O (some centres not stated) | -2.14%
Cc1ccccc1Nc1c([N+](=O)[O-])ccc2nonc12 | -2.44%
Nc1ncnc2c1ncn2C1OC(CO)CC1O (configuration not stated) | 8.48%
CCCCC(O)(CCCC)C(=O)NN(C(=O)CCl)c1ccccc1 | -94.6% (active)
COc1ccc(CN2CCOC2=O)cc1OC | -13.1%
Cc1cccc(C(C)C)c1NC(=O)C(NS(=O)(=O)c1cccc2nsnc12)c1ccccc1 (configuration not stated) | -12.4%
CCCSc1ncc(Cl)c(C(=O)Nc2c(C(=O)Nc3ccccc3)oc3ccccc23)n1 | -20.1%
CCOC(=O)NN1C(=O)c2ccccc2NC1c1cccc(O)c1 (configuration not stated) | -96.9% (active)
COc1ccc(NC(=O)CN(C)C(=O)c2n[nH]c3ccccc23)cc1 | 5.1%
O=C(CSc1nc2ccccc2o1)N1CCN(c2ccc(Cl)cc2)CC1 | -0.478%
COc1ccc(CCNC(=O)C(=O)NCc2ccccc2C)cc1OC | -36%
CCOC(=O)c1c(NC(=O)CCl)sc(C(=O)N(CC)CC)c1C | -99% (active)
Cc1nc(=O)c(-c2ccccc2)c(C)n1-c1ccc(Br)cc1 | -37%

Structure (SMILES) | activity change, negative = inhibition
O=C(Oc1cccc(C(=S)N2CCOCC2)c1)c1cccc(Cl)c1 | -4.94%
CC(C)CN(CC(C)C)C(=O)CN1c2cccc3cccc(c23)S1(=O)=O | 51.7%
COc1ccc(Cl)cc1NC(=O)C(C)Sc1nc2c(c(=O)[nH]1)CCCC2 (configuration not stated) | 12.7%
COc1cccc(NC(=O)C2CCN(c3cc(C)nc4c(-c5ccc(Cl)cc5)c(C)nn34)CC2)c1 | -5.4%
Cc1nn2c(NCCN(C)C)c3c(nc2c1-c1ccccc1)CCC3 | -16.5%
Cn1cccc1Cc1nnc(SCC(=O)NCc2ccc3c(c2)OCO3)n1CCc1ccccc1 | -7.07%
CC[C@]1(O)CC2CN(CCc3c([nH]c4ccccc34)[C@@](C(=O)OC)(c3cc4c(cc3OC)N(C=O)[C@H]3[C@@](O)(C(=O)OC)[C@H](OC(C)=O)[C@]5(CC)C=CCN6CC[C@]43[C@@H]65)C2)C1 (some centres not stated) | -100% (active)
C/C(=N\NC(=O)COc1c(C)cccc1C)c1cccs1 | -1.76%
CCN(CC)S(=O)(=O)c1cc([N+](=O)[O-])ccc1N=Nc1c(O)n(C)c2ccccc12 | -37.9%
CC(=O)c1ccc(NC(=O)c2nc(-c3ccc(C)cc3)n3c2CCCCC3)cc1 | -8.98%
CCCCN1CCNC1=S | 47%
Cc1nnc(N2CCC(C(=O)Nc3ccc(F)cc3)CC2)c2nn(-c3ccc(Cl)cc3)c(C)c12 | -83.4% (active)
Cc1cccc(Nc2nc(C)nc(N)c2S(=O)(=O)c2ccccc2)c1 | 0.44%
O=C(Nc1c(Cl)c(C2CC2)nn1-c1ccccc1)C(Cl)(Cl)Cl | 12.3%
CC(C)OCCCNc1ncnc2c1[nH]c1ccc(F)cc12 | -79% (active)
CCN(CCCNC(=O)c1cc2c(=O)n(CC)c3ccccc3c2s1)Cc1ccccc1 | -82.5% (active)
O=C(CCS(=O)(=O)c1ccccc1)N(Cc1cccnc1)c1nc2c(F)cccc2s1 | 112%
COc1cc(C(=O)Nc2cc(C(F)(F)F)ccc2-n2cncn2)cc(OC)c1OC | -20%
NN=C(NN=Cc1ccccc1)c1ccccc1 | 49.5%
Cc1ccc(OC(=O)CSc2nnc(-c3cccs3)o2)cc1 | 3.01%
O=C(/C=C/c1cccs1)c1cc(Cl)ccc1OC(=O)N1CCOCC1 | -92.8% (active)
O=C(COc1ccccc1F)OCc1cc(=O)n2nc(C3CCCCC3)sc2n1 | 11.6%

Structure (SMILES) | activity change, negative = inhibition
CN(C(=O)CSc1nc2ccc(NC(=O)COc3ccccc3)cc2s1)c1ccccc1 | -30%
CCCN(CCC)c1c([N+](=O)[O-])c(=O)oc2ccccc12 | -7.74%
O=C(Cn1nc(C(F)(F)F)c2c1CCC2)NCc1ccc(F)cc1 | -0.659%
Cc1ccc(NC(=O)C(=O)NCC(c2cccnc2)N2CCOCC2)cc1 (configuration not stated) | -12.5%
CCOC(=O)c1c(NC(=O)C2CCN(S(=O)(=O)c3ccc(Cl)cc3)CC2)sc2c1CCCC2 | -10.4%
O=C(CSc1nnc(CNC(=O)c2ccc(F)cc2)o1)Nc1ccc2c(c1)OCO2 | -6.33%
CCCCN1CC(c2nc3ccccc3n2CCCCOc2ccc(C)cc2C)CC1=O (configuration not stated) | -105% (active)
Cc1ccc(N(Cc2cc(=O)[nH]c3ccccc23)C(=O)CCl)cc1 | -101% (active)
O=C(CN1C(=O)CCn2nc(-c3ccccc3)cc21)NCc1ccccc1 | 6.04%
COCCn1c(=S)[nH]c2cc(C(=O)NCCc3ccc(OC)c(OC)c3)ccc2c1=O | 29.3%
O=C(Nc1ccc(Cl)cc1)c1cccc(OC(=S)N2CCOCC2)c1 | -103% (active)
COc1ccc(N2CCN(C(=O)C3CCCN(C(=O)c4cc5sccc5n4C)C3)CC2)cc1 (configuration not stated) | -14.9%
CCCCCNC(=O)c1cccnc1SCC(=O)Nc1ccccc1OC | -9.93%
O=C(CCn1c(=O)c2sccc2n(Cc2ccc(F)cc2)c1=O)NCc1ccc2c(c1)OCO2 | 14.2%
O=C(c1ccc2c(c1)N(Cc1ccccc1F)C(=O)c1ccccc1S2(=O)=O)N1CCOCC1 | 5.01%
CC1(C)C2CC=C(/C=N/NC(=O)c3ccc(Cl)cc3)C1C2 (configuration not stated) | 23.1%
O=C(NC1(C(F)(F)F)N=C(c2ccccc2)N(C2CCCCC2)C1=O)c1ccccc1F (configuration not stated) | -18.3%
COC(=O)c1cccc(C(=O)N2CCCC(Nc3ccc4c(c3)OCCO4)C2)c1 (configuration not stated) | -15.6%
CN(C)c1ccc(NC(=S)N(CCc2ccccc2)C2CC(=O)N(c3c(Cl)cccc3Cl)C2=O)cc1 (configuration not stated) | -21.4%
N#Cc1ccc(C2=CC(=O)C[C@H](c3ccc(Cl)cc3)C2)cc1 | 10.5%
Cc1ccc(OCCSc2nc3ccc(NC(=O)COc4ccc(C)cc4)cc3s2)cc1 | 7.69%
Cc1ccc(C(=O)COC(=O)C(Cc2c[nH]c3ccccc23)NC(=O)c2ccc(Br)cc2)cc1 (configuration not stated) | 0%

Structure (SMILES) | activity change, negative = inhibition
COc1ccc(-c2nc(CN3CCC(C(=O)NCCN(CC(C)C)CC(C)C)CC3)c(C)o2)cc1OC | -0.431%
CCC1CCCCN1C(=O)Cn1c(=O)n(CCCCCC(=O)NCc2ccccc2)c(=O)c2sccc21 (configuration not stated) | -18.6%
CCOc1ccc(C(C(=O)NC2CCCC2)N(C(=O)c2snc(C(N)=O)c2N)C2CCCC2)cc1 (configuration not stated) | -24.5%
COC(=O)C1CCN(C(=O)NC2CC(=O)N(c3ccc4c(c3)OCCO4)C2)CC1 (configuration not stated) | -8.55%
O=C(CN1C(=O)S/C(=C\c2ccccc2Cl)C1=O)NC1C=CS(=O)(=O)C1 (configuration not stated) | -66.8% (active)
O=c1[nH]c2cc(Br)ccc2n2cccc12 | -16.7%
Cc1cc(C(=O)OCC(=O)c2c(N)n(C)c(=O)n(C)c2=O)c(C)o1 | -20.6%
CCOC(=O)c1scc(-c2ccc(C)cc2)c1S(=O)(=O)Nc1cc(C)ccc1C | -16.6%
CCCCOC(=O)CSc1ncnc2sc3c(c12)CCC(C)C3 (configuration not stated) | -8.12%
Cc1cc(C)c2oc(C(=O)Nc3ccc(S(=O)(=O)N4CCCCCC4)cc3)cc(=O)c2c1 | -9.78%
COc1ccc(N2CCN(C(=O)CCSCc3ccccc3F)CC2)cc1 | -16.4%
COCCNS(=O)(=O)c1cc(-c2nn3c(C)nnc3c3ccccc23)ccc1C | 6.92%
O=C1CCC[C@H]2[C@@H](Cc3ccccc3)[C@@H](NS(=O)(=O)c3ccc([N+](=O)[O-])cc3[N+](=O)[O-])CC[C@]23CCCN13 | -34.8%
CCC(C)(C)n1nnnc1C(c1cccs1)N1CCN(c2nc3ccccc3s2)CC1 (configuration not stated) | -76.3% (active)
CN1c2ccc(Cl)cc2-c2nc(SCC(=O)Nc3cc(F)ccc3F)ncc2S1(=O)=O | -32.3%
CCOC(=O)N1CCN(C(=O)COCc2cc(-c3ccc4c(c3)OCO4)on2)CC1 | -33.7%
Cc1cc(C)cc(OCC(=O)OCC(=O)NC2CCCC2)c1 | 0%
Cc1ccc(C)c(CN2C(=O)c3ccccc3S(=O)c3ccc(C(=O)N4CCOCC4)cc32)c1 (configuration not stated) | 9.82%
Cc1nnc(N/N=C/c2ccccn2)[nH]c1=O | -97.8% (active)
CC(=O)Nc1ccc(S(=O)(=O)N2CCN(c3ccccc3)CC2)cc1 | -20.6%
CCC(Sc1nc2n[nH]c(C)c2c(=N)n1-c1ccccc1Cl)C(=O)N(CC)CC (configuration not stated) | 10.8%
